Assay results from PubChem BioAssay (NCATS).
Inconclusive results are not listed. Activity calls are given as the source filed them. Calls come from the whole dose curve; as a rule, active = well fitted curve in the direction sought with a large enough effect; inconclusive = small, poorly fitted or top-dose-only effect, or another doubt; inactive = no such curve, though single readings can be large; an effect the other way counts as inactive or inconclusive.

Experiments:
[1] = Quantitative High-Throughput drug screen in 47 multiple myeloma cell lines against the NCATS MIPE library collection: KMS12BM_JCRB cell viability assay (AID 1918971); note: nearly all actives have a fitted effect of over 35% in size
Summary of the method: (§1)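 Relative luminescence from CellTiter-Glo served as the viability signal, referenced to DMSO-treated (100%) and cell-free medium (0%) controls. Treatment lasted 48 hours at 37C with 500 cells per well.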

[2] = Quantitative High-Throughput drug screen in 47 multiple myeloma cell lines against the NCATS MIPE library collection: KMS12PE_JCRB cell viability assay (AID 1918972); note: nearly all actives have a fitted effect of over 30% in size
Summary of the method: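 qHTS of the MIPE 4.0 collection: 500 myeloma cells/well, 48 h drug exposure at 37C in 5% CO2, then CellTiter-Glo for 5 min at room temperature before luminescence reading.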

[3] = Quantitative High-Throughput drug screen in 47 multiple myeloma cell lines against the NCATS MIPE library collection: KMS20_JCRB cell viability assay (AID 1918973); note: nearly all actives have a fitted effect of over 45% in size
Summary of the method: (§2)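 Myeloma cells (500 per well) were exposed to MIPE 4.0 compounds by pin transfer and incubated 48 hours at 37C, 5% CO2. Viability was read as ATP by CellTiter-Glo luminescence, normalised to DMSO (100%) and media-only (0%) wells.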

[4] = Quantitative High-Throughput drug screen in 47 multiple myeloma cell lines against the NCATS MIPE library collection: KMS26_JCRB cell viability assay (AID 1918975); note: nearly all actives have a fitted effect of over 45% in size
Summary of the method: as §1

[5] = Quantitative High-Throughput drug screen in 47 multiple myeloma cell lines against the NCATS MIPE library collection: MMM1_PLB cell viability assay (AID 1918976); note: nearly all actives have a fitted effect of over 35% in size
Summary of the method: (§3)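 Viability after 48 h drug exposure was measured as ATP-dependent luminescence. Cells, 500 per well, sat at 37 °C under 5% CO2; DMSO wells set 100%, media-only wells 0%.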

[6] = Quantitative High-Throughput drug screen in 47 multiple myeloma cell lines against the NCATS MIPE library collection: NCIH929_DSMZ cell viability assay (AID 1918978); note: nearly all actives have a fitted effect of over 35% in size
Summary of the method: as §3

[7] = Quantitative High-Throughput drug screen in 47 multiple myeloma cell lines against the NCATS MIPE library collection: MM1S_ATCC cell viability assay (AID 1918980); note: nearly all actives have a fitted effect of over 45% in size
Summary of the method: as §3

[8] = Quantitative High-Throughput drug screen in 47 multiple myeloma cell lines against the NCATS MIPE library collection: MOLP8_DSMZ cell viability assay (AID 1918977); note: nearly all actives have a fitted effect of over 45% in size
Summary of the method: as §3

[9] = Quantitative High-Throughput drug screen in 47 multiple myeloma cell lines against the NCATS MIPE library collection: OCIMY1_PLB cell viability assay (AID 1918979); note: nearly all actives have a fitted effect of over 35% in size
Summary of the method: as §3

[10] = Quantitative High-Throughput drug screen in 47 multiple myeloma cell lines against the NCATS MIPE library collection: KMS21BM_JCRB cell viability assay (AID 1918974); settings: ATP luminescence, 48 h; viability: at 45.8 µM (top of the series)
Summary of the method: as §2
Potency is the fitted concentration of half-maximal effect.

Row | SMILES | Potency [1] | Potency [2] | Potency [3] | Potency [4] | Potency [5] | Potency [6] | Potency [7] | Potency [8] | Potency [9] | Potency [10]
1 | COc1nccc(-c2c(-c3ccc(F)cc3)ncn2C2CCNCC2)n1 | 20.9 µM (active) | inactive | inactive | inactive | 13.2 µM (active) | – | – | – | – | –
2 | O=C(c1ccc(F)c(F)c1Nc1ccc(I)cc1F)N1CC(O)([C@H]2CCCCN2)C1 | 23.5 µM (active) | 16.6 µM (active) | 0.372 µM (active) | 23.5 µM (active) | – | 14.8 µM (active) | 18.7 µM (active) | – | – | –
3 | Cc1cccc(Nc2nc(N[C@@H]3CCCC[C@H]3N)ncc2C(N)=O)c1 | 14.8 µM (active) | 16.6 µM (active) | 4.69 µM (active) | 20.9 µM (active) | 20.9 µM (active) | 6.62 µM (active) | – | 14.8 µM (active) | 26.4 µM (active) | –
4 | Cc1ccc(NC(=O)Nc2cc(C(F)(F)F)ccc2F)cc1Nc1ccc2c(c1)NC(=O)C2=Cc1ccc[nH]1 | 26.4 µM (active) | 2.35 µM (active) | 5.9 µM (active) | 37.2 µM (active) | 33.2 µM (active) | 4.18 µM (active) | – | – | – | –
5 | CCOC(=O)N1c2ccc(C(F)(F)F)cc2[C@@H](N(Cc2cc(C(F)(F)F)cc(C(F)(F)F)c2)C(=O)OC)C[C@H]1CC | 13.2 µM (active) | inactive | inactive | 3.32 µM (active) | 8.33 µM (active) | 8.33 µM (active) | – | – | – | –
6 | COc1cc2ncnc(Nc3cc(Br)c(O)c(Br)c3)c2cc1OC | 0.0019 µM (active) | 6.62 µM (active) | 0.0023 µM (active) | inactive | – | inactive | – | inactive | – | –
7 | CN(C)CCN(C)C(=O)c1ccc(NC(=O)Nc2ccc(-c3nc(N4CCOCC4)c4ccn(CC(F)(F)F)c4n3)cc2)cc1 | 0.209 µM (active) | 0.132 µM (active) | 0.0418 µM (active) | 0.0526 µM (active) | 0.0296 µM (active) | 0.0083 µM (active) | 0.0526 µM (active) | 0.0066 µM (active) | 7.43 µM (active) | –
8 | CCN(CC)CCCCNc1nc2cc(Cl)c(Cl)cc2nc1-c1ccc(-c2cccs2)s1 | 16.6 µM (active) | 6.62 µM (active) | 4.69 µM (active) | 13.2 µM (active) | 9.35 µM (active) | 7.43 µM (active) | 11.8 µM (active) | 8.33 µM (active) | 14.8 µM (active) | –
9 | O=C1CN2Cc3c(ccc(Cl)c3Cl)N=C2N1 | 23.5 µM (active) | inactive | inactive | – | 23.5 µM (active) | – | 18.7 µM (active) | – | inactive | –
10 | CCN1CCC(n2cc(CNc3cc(Cl)c4ncc(C#N)c(Nc5ccc(F)c(Cl)c5)c4c3)nn2)CC1 | 9.35 µM (active) | 8.33 µM (active) | 16.6 µM (active) | 8.33 µM (active) | 14.8 µM (active) | 20.9 µM (active) | 16.6 µM (active) | – | – | –
11 | CC(C)CN(C[C@@H](O)[C@H](Cc1ccccc1)NC(=O)O[C@H]1CO[C@H]2OCC[C@H]21)S(=O)(=O)c1ccc(N)cc1 | 20.9 µM (active) | inactive | 2.96 µM (active) | 3.32 µM (active) | 20.9 µM (active) | – | 2.35 µM (active) | inactive | inactive | –
12 | C[C@@H]1O[C@@H](O[C@H]2CC[C@@]3(C)[C@H](CC[C@@H]4[C@H]3C[C@@H](O)[C@]3(C)[C@@H](C5=CC(=O)OC5)CC[C@]43O)C2)C[C@H](O)[C@@H]1O[C@H]1C[C@H](O)[C@H](O[C@H]2C[C@H](O)[C@@H](O)[C@@H](C)O2)[C@H](C)O1 (stereo in doubt) | 0.215 µM (active) | 0.054 µM (active) | 0.27 µM (active) | 0.27 µM (active) | 0.171 µM (active) | 0.34 µM (active) | 0.34 µM (active) | 0.152 µM (active) | 0.241 µM (active) | 0.215 µM (active)
13 | COC(=O)Nc1ccc(-c2nc(N3CCOCC3)c3cnn(C4CCN(C(=O)OC)CC4)c3n2)cc1 | 0.935 µM (active) | 1.66 µM (active) | 0.0148 µM (active) | 1.66 µM (active) | 0.418 µM (active) | 0.0372 µM (active) | 0.0066 µM (active) | 1.48 µM (active) | 5.26 µM (active) | 0.0526 µM (active)
14 | NC1(C(=O)N[C@@H](CCO)c2ccc(Cl)cc2)CCN(c2ncnc3[nH]ccc23)CC1 | inactive | 0.418 µM (active) | 1.18 µM (active) | 0.209 µM (active) | 0.0105 µM (active) | 0.0833 µM (active) | 0.0833 µM (active) | – | – | –
15 | NS(=O)(=O)c1ccc(Nc2nc(OCC3CCCCC3)c3[nH]cnc3n2)cc1 | 26.4 µM (active) | 20.9 µM (active) | 20.9 µM (active) | – | 2.09 µM (active) | 4.18 µM (active) | – | – | inactive | 4.18 µM (active)
16 | Cc1cccc(-c2[nH]c(C(C)(C)C)nc2-c2ccc3c(c2)OCO3)n1 | 18.7 µM (active) | 3.72 µM (active) | 2.35 µM (active) | 16.6 µM (active) | 16.6 µM (active) | 6.62 µM (active) | 16.6 µM (active) | 6.62 µM (active) | – | –
17 | O=c1[nH]nc(OCCCc2ccc(Cl)cc2)c(NCc2cccnc2)c1Br | 18.7 µM (active) | 2.64 µM (active) | 1.05 µM (active) | 14.8 µM (active) | 16.6 µM (active) | 7.43 µM (active) | 8.33 µM (active) | – | – | –

Row | SMILES | Potency [1] | Potency [2] | Potency [3] | Potency [4] | Potency [5] | Potency [6] | Potency [7] | Potency [8] | Potency [9] | Potency [10]
18 | Nc1[nH]nc2nnc(-c3c(-c4ccccc4)nn4ccccc34)cc12 | inactive | 2.35 µM (active) | 2.09 µM (active) | inactive | – | 3.72 µM (active) | 0.264 µM (active) | – | – | –
19 | CN[C@@H]1CN(c2ccc3c(=O)c(C(=O)O)cn(-c4nccs4)c3n2)C[C@@H]1OC | 0.645 µM (active) | inactive | 6.45 µM (active) | 18.2 µM (active) | 8.12 µM (active) | 1.62 µM (active) | 0.257 µM (active) | 6.45 µM (active) | – | –
20 | CCC(=C(CC)c1ccc(O)cc1)c1ccc(O)cc1 | 13.2 µM (active) | 13.2 µM (active) | inactive | 13.2 µM (active) | – | 16.6 µM (active) | 14.8 µM (active) | – | – | –
21 | CCCCCOC(=O)Nc1nc(=O)n([C@@H]2O[C@H](C)[C@@H](O)C2O)cc1F (stereo partly drawn) | inactive | inactive | inactive | inactive | inactive | – | – | inactive | inactive | –
22 | Cc1ccccc1-n1c(Cn2nc(-c3cccc(O)c3)c3c(N)ncnc32)nc2cccc(C)c2c1=O | 8.33 µM (active) | 0.935 µM (active) | 5.26 µM (active) | 11.8 µM (active) | 18.7 µM (active) | 14.8 µM (active) | 1.32 µM (active) | 5.9 µM (active) | – | –
23 | CN1[C@H]2CC[C@H]1CC(OC(=O)c1c[nH]c3ccccc13)C2 (stereo partly drawn) | inactive | inactive | 14.8 µM (active) | inactive | 1.32 µM (active) | 18.7 µM (active) | 20.9 µM (active) | 2.35 µM (active) | inactive | –
24 | OC(c1cc(C(F)(F)F)nc2c(C(F)(F)F)cccc12)C1CCCCN1 (stereo not drawn) | 26.4 µM (active) | 20.9 µM (active) | 10.5 µM (active) | 29.6 µM (active) | 23.5 µM (active) | 20.9 µM (active) | 20.9 µM (active) | 23.5 µM (active) | – | –
25 | CN1CC(=O)N2C(Cc3c([nH]c4ccccc34)[C@H]2c2ccc3c(c2)OCO3)C1=O (stereo partly drawn) | 1.32 µM (active) | inactive | inactive | – | – | inactive | – | inactive | inactive | –
26 | CC[C@H](C)C(=O)O[C@H]1C[C@H](O)C=C2C=C[C@H](C)[C@H](CC[C@@H](O)C[C@@H](O)CC(=O)O)[C@H]21 | inactive | inactive | inactive | – | – | inactive | inactive | inactive | – | inactive
27 | CCC(=C(c1ccc(O)cc1)c1ccc(OCCNC)cc1)c1ccccc1 | 29.6 µM (active) | 23.5 µM (active) | 5.9 µM (active) | 26.4 µM (active) | 20.9 µM (active) | 14.8 µM (active) | 20.9 µM (active) | 26.4 µM (active) | 23.5 µM (active) | –
28 | CCOC(=O)[C@H]1O[C@H]1C(=O)N[C@@H](CC(C)C)C(=O)NCCC(C)C | 10.5 µM (active) | inactive | inactive | – | – | inactive | – | inactive | inactive | –
29 | COc1ccc2ccc(=O)oc2c1CC=C(C)C | 13.2 µM (active) | 20.9 µM (active) | inactive | 10.5 µM (active) | 16.6 µM (active) | inactive | 2.96 µM (active) | 8.33 µM (active) | – | –
30 | Cc1ccccc1C(=O)c1ccc(Nc2ccc(Br)cc2N)cc1Cl | 14.8 µM (active) | 7.43 µM (active) | 14.8 µM (active) | 5.26 µM (active) | 16.6 µM (active) | 23.5 µM (active) | 6.62 µM (active) | – | – | –
31 | CO[C@@H]1C(N(C)C(=O)c2ccccc2)C[C@H]2O[C@]1(C)n1c3ccccc3c3c4c(c5c6ccccc6n2c5c31)C(=O)NC4=O (stereo partly drawn) | inactive | 1.66 µM (active) | 3.72 µM (active) | 1.32 µM (active) | – | – | – | – | – | –
32 | CCOC(=O)[C@H](CCc1ccccc1)N[C@@H](C)C(=O)N1CCCC1C(=O)O (stereo partly drawn) | inactive | inactive | inactive | inactive | – | inactive | 10.5 µM (active) | inactive | inactive | –
33 | CN(C(Cc1ccc(OS(=O)(=O)c2cccc3cnccc23)cc1)C(=O)N1CCN(c2ccccc2)CC1)S(=O)(=O)c1cccc2cnccc12 (stereo not drawn) | 10.5 µM (active) | 5.26 µM (active) | 2.64 µM (active) | 14.8 µM (active) | 5.9 µM (active) | 16.6 µM (active) | – | – | – | –
